Measurements as given in PubChem BioAssay (Tox21).
Inconclusive results are not listed. Calls of active or inactive are those of the source. Unless noted, the call rests on the fitted dose curve; in most records, active means well fitted curve in the direction sought with a large enough effect in the repeat runs; inconclusive means weak or mixed curves; inactive means no such curve, though single readings can be large; an effect the other way counts as inactive or inconclusive.

What was measured:
[1] = qHTS assay to identify aromatase inhibitors - cell viability counter screen (AID 743084);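 further: cells stimulated with testosterone during compound exposure; nearly all actives have a fitted effect of over 55% in size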
[2] = molecular target: Aryl hydrocarbon receptor (Homo sapiens) (UniProt P35869); assay: qHTS assay to identify small molecule that activate the aryl hydrocarbon receptor (AhR) signaling pathway (AID 743085);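 further: HG2L7.5c1 human HepG2 liver cells with stably integrated DRE-driven firefly reporter; series mostly up to about 70 µM; nearly all actives have a fitted effect of over 15% in size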
In short: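 Steps: seed HepG2-AhR-luc cells; allow 5 h at 37C; pin-transfer test compound or vehicle; incubate 24 h at 37C; add viability dye (30 min, 37C) and read fluorescence; add luciferase substrate (30 min, RT) and read luminescence.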

[3] = qHTS assay to identify small molecule that activate the aryl hydrocarbon receptor (AhR) signaling pathway - cell viability counter screen (AID 743086);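 further: HepG2 liver cells carrying the AhR DRE luciferase reporter; series mostly up to about 70 µM; nearly all actives have a fitted effect of over 45% in size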
In short: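 Cytotoxicity counter screen: CellTiter-Fluor signal (30 min, 37 C) in 4000 HepG2 cells/well carrying the DRE-luciferase reporter, following 24 h compound exposure at 37 C.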

[4] = molecular target: Peroxisome proliferator-activated receptor gamma (Homo sapiens) (UniProt P37231); assay: qHTS assay to identify small molecule agonists of the peroxisome proliferator-activated receptor gamma (PPARg) signaling pathway (AID 743094; active means well fitted activation curve with a large enough effect in the signal ratio in the repeat runs, not every such curve was filed as active; the % refers to the signal ratio)
In short: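 Following 5 h plating at 37C, PPARg-bla HEK293H cells receive compound or DMSO for 17 h; fluorescence intensity is recorded after LiveBLAzer B/G loading for 1 h at room temperature.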

[5] = molecular target: Peroxisome proliferator-activated receptor gamma (Homo sapiens) (UniProt P37231); assay: qHTS assay to identify small molecule antagonists of the peroxisome proliferator-activated receptor gamma (PPARg) signaling pathway (AID 743191; calls by dose curve; further: series mostly up to about 63 µM; nearly all actives have a fitted effect of over 30% in size)
In short: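 Beta-lactamase reporter under UAS control in HEK293H PPARg-bla cells; compound treatment 17 h at 37C. Read-out: fluorescence intensity after 1 h room-temperature incubation with LiveBLAzer B/G FRET substrate.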

[6] = qHTS assay to identify small molecule antagonists of the peroxisome proliferator-activated receptor gamma (PPARg) signaling pathway - cell viability counter screen (AID 743194); further: nearly all actives have a fitted effect of over 55% in size
In short: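 Viability was measured as CellTiter-Glo luminescence in GeneBLAzer PPARg UAS-bla HEK293H cells. These cells had been exposed 17 h at 37 C to compounds together with rosiglitazone at 50 nM final, with the beta-lactamase readout taken in the same wells.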

[7] = qHTS assay for small molecule agonists of the antioxidant response element (ARE) signaling pathway (AID 743202; active means well fitted activation curve with a large enough effect in the signal ratio in the repeat runs, not every such curve was filed as active; the % refers to the signal ratio)
In short: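 An ARE-responsive beta-lactamase gene stably integrated in HepG2 cells serves as reporter. After 5 h plating and 16 h compound incubation at 37 C, fluorescence of the B/G FRET substrate was measured.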

[8] = qHTS assay for small molecule activators of the heat shock response signaling pathway - cell viability counter screen (AID 743209); further: nearly all actives have a fitted effect of over 50% in size
In short: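 Counter screen for cytotoxicity in HeLa HSE-bla reporter cells. Treatment was 5 h at 37 C; viability was detected by luminescent ATP assay (CellTiter-Glo) in the same wells as the beta-lactamase read.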

[9] = qHTS assay for small molecule activators of the heat shock response signaling pathway (AID 743210; active means well fitted activation curve with a large enough effect in the signal ratio in the repeat runs, with a control signal flat, not every such curve was filed as active; the % refers to the signal ratio;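 further: HeLa cells with beta-lactamase reporter driven by heat shock elements; series mostly up to about 63 µM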)
In short: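 In HSE-bla HeLa cells, 5 h compound incubation (37 C) precedes addition of LiveBLAzer B/G substrate; after 2.5 h at room temperature, fluorescence intensity indicates reporter induction.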

[10] = qHTS assay to identify small molecule agonists of the peroxisome proliferator-activated receptor delta (PPARd) signaling pathway - cell viability counter screen (AID 743211); further: nearly all actives have a fitted effect of over 55% in size
In short: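 Viability of GeneBLAzer PPARd UAS-bla HEK293H cells was assessed after 17 h compound incubation at 37C, using CellTiter-Glo reagent added after the reporter read and luminescence recorded 30 min later.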

[11] = qHTS assay to identify small molecule antagonists of the peroxisome proliferator-activated receptor delta (PPARd) signaling pathway - cell viability counter screen (AID 743213); further: nearly all actives have a fitted effect of over 50% in size
In short: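 Same-well viability: cells pre-incubated 5 h, dosed with compound plus 300 nM L165041, kept 17 h at 37 C, FRET substrate 2 h RT, then CellTiter-Glo 30 min RT and luminescence.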

[12] = qHTS assay to identify small molecule agonists of the farnesoid-X-receptor (FXR) signaling pathway - cell viability counter screen (AID 743218); further: nearly all actives have a fitted effect of over 45% in size
In short: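 After 16 h at 37 C with test compounds, FXR-bla HEK 293T cells were given LiveBLAzer B/G substrate for 2 h at RT and then CellTiter-Glo; luminescence was taken after 30 min.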

[13] = qHTS assay to identify small molecule antagonists of the farnesoid-X-receptor (FXR) signaling pathway - cell viability counter screen (AID 743221; active means well fitted cell-killing curve with a large enough effect in the repeat runs, not every such curve was filed as active; further: nearly all actives have a fitted effect of over 50% in size)
In short: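 Quantitative HTS of the Tox21 10K library run in parallel with the beta-lactamase reporter read. HEK 293T cells carrying a UAS-driven bla reporter got compound and 50 uM CDCA (final) for 16 h; ATP-based luminescence followed.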

[14] = molecular target: Vitamin D3 receptor (Homo sapiens) (UniProt P11473); assay: qHTS assay to identify small molecule agonists of the vitamin D receptor (VDR) signaling pathway (AID 743222; calls by dose curve)
In short: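 VDR-bla cells were seeded, left 4 h, treated with compounds in DMSO for 16 h, incubated 2 h at RT with B/G FRET substrate, and read for fluorescence.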

[15] = molecular target: Vitamin D3 receptor (Homo sapiens) (UniProt P11473); assay: qHTS assay to identify small molecule antagonists of the vitamin D receptor (VDR) signaling pathway (AID 743223; active means well fitted inhibition curve with a large enough effect in the signal ratio in the repeat runs, not every such curve was filed as active; the % refers to the signal ratio)
In short: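 Fluorescence from LiveBLAzer B/G FRET substrate, read after 2 h at room temperature, reflects beta-lactamase reporter activity in VDR-bla cells treated 16 h at 37C with compounds and agonist 1alpha,25-dihydroxyvitamin D3 (3 nM final).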

[16] = qHTS assay for small molecule agonists of the antioxidant response element (ARE) signaling pathway - cell viability counter screen (AID 743203; calls by dose curve; further: nearly all actives have a fitted effect of over 55% in size)
In short: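 Compounds in DMSO were pinned onto ARE-bla HepG2 cells plated 5 hrs earlier at 2,000 cells/well. Sixteen hours later at 37C/5% CO2, CellTiter-Glo was added and luminescence measured after 30 min at room temperature.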

[17] = molecular target: Peroxisome proliferator-activated receptor delta (Homo sapiens) (UniProt Q03181); assay: qHTS assay to identify small molecule agonists of the peroxisome proliferator-activated receptor delta (PPARd) signaling pathway (AID 743212; calls by dose curve)
In short: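 HEK293H UAS-bla reporter cells, human PPARd system; compounds delivered in DMSO after 5 h plating, then at 37 C. Beta-lactamase FRET read, 2 h RT substrate step.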

[18] = molecular target: Peroxisome proliferator-activated receptor delta (Homo sapiens) (UniProt Q03181); assay: qHTS assay to identify small molecule antagonists of the peroxisome proliferator-activated receptor delta (PPARd) signaling pathway (AID 743215; active means well fitted inhibition curve with a large enough effect in the signal ratio in the repeat runs, not every such curve was filed as active; the % refers to the signal ratio;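 further: cells stimulated with agonist L165041 at 300 nM final during compound exposure; series mostly up to about 62 µM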)
In short: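 With L165041 present at 300 nM final, compounds were incubated 17 h at 37 C on PPARd UAS-bla HEK293H cells. A FRET-based beta-lactamase substrate was then applied for 2 h at room temperature and fluorescence intensity recorded.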

[19] = molecular target: Bile acid receptor (Homo sapiens) (UniProt Q96RI1); assay: qHTS assay to identify small molecule antagonists of the farnesoid-X-receptor (FXR) signaling pathway (AID 743217; active means well fitted inhibition curve with a large enough effect in the signal ratio in the repeat runs, not every such curve was filed as active; the % refers to the signal ratio)
In short: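 In this cell-based antagonist screen, inhibition of CDCA-driven (50 uM final) UAS-beta-lactamase expression in HEK 293T cells was measured by FRET fluorescence following 16 h compound exposure at 37 °C.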

[20] = molecular target: Bile acid receptor (Homo sapiens) (UniProt Q96RI1); assay: qHTS assay to identify small molecule agonists of the farnesoid-X-receptor (FXR) signaling pathway (AID 743220; active means well fitted activation curve with a large enough effect in the signal ratio in the repeat runs, not every such curve was filed as active; the % refers to the signal ratio)
In short: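 Beta-lactamase reporter under UAS control in GeneBLAzer FXR HEK 293T cells (5000/well) measured with LiveBLAzer FRET substrate after 2 h at room temperature. Compound exposure lasted 16 h at 37C.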

Measured: Potency

Aryl hydrocarbon receptor (Homo sapiens), sequence (P35869 whole entry, looked up): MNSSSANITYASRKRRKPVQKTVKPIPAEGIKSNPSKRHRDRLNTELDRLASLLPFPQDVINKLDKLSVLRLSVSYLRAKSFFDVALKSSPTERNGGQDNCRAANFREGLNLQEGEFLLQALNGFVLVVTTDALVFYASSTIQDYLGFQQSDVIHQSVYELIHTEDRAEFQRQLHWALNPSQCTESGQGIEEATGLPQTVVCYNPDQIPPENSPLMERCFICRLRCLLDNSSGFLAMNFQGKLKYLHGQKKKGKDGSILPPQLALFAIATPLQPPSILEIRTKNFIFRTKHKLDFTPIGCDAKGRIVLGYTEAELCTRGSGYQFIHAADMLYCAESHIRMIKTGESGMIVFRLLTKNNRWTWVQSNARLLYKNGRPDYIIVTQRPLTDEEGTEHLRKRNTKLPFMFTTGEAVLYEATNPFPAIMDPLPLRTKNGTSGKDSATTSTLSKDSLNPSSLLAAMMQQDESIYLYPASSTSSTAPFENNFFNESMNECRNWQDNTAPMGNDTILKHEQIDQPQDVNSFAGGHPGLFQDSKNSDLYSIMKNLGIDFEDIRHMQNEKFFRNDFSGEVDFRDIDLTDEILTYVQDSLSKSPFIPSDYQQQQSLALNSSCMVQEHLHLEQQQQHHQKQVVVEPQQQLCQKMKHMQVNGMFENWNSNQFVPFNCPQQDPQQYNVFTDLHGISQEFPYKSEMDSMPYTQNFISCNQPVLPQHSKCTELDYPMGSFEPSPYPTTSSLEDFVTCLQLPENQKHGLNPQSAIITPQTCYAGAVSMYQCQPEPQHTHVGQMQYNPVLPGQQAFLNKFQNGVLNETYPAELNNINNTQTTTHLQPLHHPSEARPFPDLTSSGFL
Peroxisome proliferator-activated receptor delta (Homo sapiens), sequence (Q03181 whole entry, looked up): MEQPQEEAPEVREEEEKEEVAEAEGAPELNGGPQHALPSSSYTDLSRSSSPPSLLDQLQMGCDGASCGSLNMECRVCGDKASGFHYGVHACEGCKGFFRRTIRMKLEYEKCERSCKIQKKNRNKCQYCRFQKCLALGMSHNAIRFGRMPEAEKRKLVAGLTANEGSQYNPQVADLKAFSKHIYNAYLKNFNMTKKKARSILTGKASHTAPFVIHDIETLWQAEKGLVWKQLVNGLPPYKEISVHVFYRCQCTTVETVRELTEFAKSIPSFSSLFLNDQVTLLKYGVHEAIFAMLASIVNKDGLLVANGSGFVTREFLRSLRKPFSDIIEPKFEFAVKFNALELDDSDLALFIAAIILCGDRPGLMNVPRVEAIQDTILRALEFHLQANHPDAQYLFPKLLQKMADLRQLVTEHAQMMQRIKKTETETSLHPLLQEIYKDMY
Vitamin D3 receptor (Homo sapiens), sequence (P11473 whole entry, looked up): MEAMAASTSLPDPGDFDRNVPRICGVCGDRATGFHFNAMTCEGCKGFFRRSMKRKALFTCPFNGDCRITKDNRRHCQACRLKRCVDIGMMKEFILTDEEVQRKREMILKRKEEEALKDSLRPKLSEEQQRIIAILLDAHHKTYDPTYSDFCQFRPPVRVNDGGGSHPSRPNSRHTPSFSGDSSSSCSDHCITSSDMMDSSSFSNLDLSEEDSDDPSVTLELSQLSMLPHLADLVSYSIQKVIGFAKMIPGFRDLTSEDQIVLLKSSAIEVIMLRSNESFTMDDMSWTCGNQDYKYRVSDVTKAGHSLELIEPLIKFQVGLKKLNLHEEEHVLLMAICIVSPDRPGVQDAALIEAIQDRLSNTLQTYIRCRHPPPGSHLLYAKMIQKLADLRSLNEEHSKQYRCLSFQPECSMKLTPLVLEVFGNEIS
Peroxisome proliferator-activated receptor gamma (Homo sapiens), sequence (P37231 whole entry, looked up): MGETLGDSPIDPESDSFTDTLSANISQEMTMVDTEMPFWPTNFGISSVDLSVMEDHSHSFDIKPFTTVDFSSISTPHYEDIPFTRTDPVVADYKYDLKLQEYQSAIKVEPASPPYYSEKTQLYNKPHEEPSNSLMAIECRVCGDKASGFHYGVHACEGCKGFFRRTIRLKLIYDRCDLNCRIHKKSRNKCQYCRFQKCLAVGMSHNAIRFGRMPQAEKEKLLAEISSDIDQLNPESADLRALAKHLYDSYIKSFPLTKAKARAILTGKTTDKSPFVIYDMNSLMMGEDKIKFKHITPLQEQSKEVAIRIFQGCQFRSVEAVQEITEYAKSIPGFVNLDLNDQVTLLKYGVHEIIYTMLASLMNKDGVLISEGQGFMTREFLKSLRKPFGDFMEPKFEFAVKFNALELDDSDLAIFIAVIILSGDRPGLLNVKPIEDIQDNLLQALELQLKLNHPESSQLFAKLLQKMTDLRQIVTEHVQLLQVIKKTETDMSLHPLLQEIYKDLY
Bile acid receptor (Homo sapiens), sequence (Q96RI1 whole entry, looked up): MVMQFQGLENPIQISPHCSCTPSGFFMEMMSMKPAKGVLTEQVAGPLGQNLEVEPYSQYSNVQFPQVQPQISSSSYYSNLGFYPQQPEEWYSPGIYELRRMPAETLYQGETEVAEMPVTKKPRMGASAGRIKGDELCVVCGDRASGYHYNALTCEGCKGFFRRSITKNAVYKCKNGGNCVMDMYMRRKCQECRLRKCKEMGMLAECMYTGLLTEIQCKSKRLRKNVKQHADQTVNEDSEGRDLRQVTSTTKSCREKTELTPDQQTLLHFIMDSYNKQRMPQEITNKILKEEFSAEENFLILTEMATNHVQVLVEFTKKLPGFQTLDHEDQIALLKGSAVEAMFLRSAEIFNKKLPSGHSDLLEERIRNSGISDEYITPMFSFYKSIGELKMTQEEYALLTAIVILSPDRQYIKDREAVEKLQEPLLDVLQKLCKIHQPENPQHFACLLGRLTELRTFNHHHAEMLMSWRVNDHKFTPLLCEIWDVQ

COP(=O)(O)OP(=O)(O)OC
inactive: [1] | [2] | [3] | [4] | [5] | [6] | [7] | [8] | [9] | [10] | [11] | [12] | [13] | [14] | [15]

CC(=O)c1cc(C)oc1C
inactive: [1] | [2] | [3] | [4] | [5] | [6] | [7] | [16] | [8] | [9] | [10] | [17] | [18] | [13] | [14] | [15]

CC(N)CCCC(C)(C)O (stereo unspecified)
inactive: [1] | [2] | [3] | [4] | [5] | [6] | [7] | [8] | [9] | [10] | [17] | [11] | [18] | [12] | [13] | [14] | [15]

CC/C=C\CCOC(=O)c1ccccc1O
inactive: [1] | [2] | [3] | [4] | [5] | [6] | [7] | [8] | [9] | [10] | [17] | [11] | [18] | [12] | [13] | [14] | [15]

Cc1ccc(N)cc1S(=O)(=O)O
inactive: [1] | [2] | [3] | [4] | [5] | [6] | [7] | [16] | [8] | [9] | [10] | [17] | [11] | [18] | [19] | [12] | [20] | [13] | [14]

CN1CCOC(c2ccccc2)c2ccccc2C1 (stereo unspecified)
inactive: [1] | [2] | [3] | [4] | [5] | [6] | [7] | [16] | [8] | [10] | [17] | [11] | [18] | [19] | [12] | [20]

CO[C@@]1(NC(=O)Cc2cccs2)C(=O)N2C(C(=O)O)=C(COC(N)=O)CS[C@@H]21
inactive: [1] | [2] | [3] | [4] | [5] | [6] | [7] | [16] | [8] | [9] | [10] | [11] | [12]

CC(=O)CCc1ccc(OC(C)=O)cc1
inactive: [1] | [2] | [3] | [4] | [5] | [6] | [7] | [8] | [9] | [10] | [17] | [11] | [18] | [19] | [12] | [20] | [13] | [14] | [15]

O=C(CCCCC(=O)Nc1c(I)cc(I)c(C(=O)O)c1I)Nc1c(I)cc(I)c(C(=O)O)c1I
inactive: [1] | [2] | [3] | [4] | [5] | [6] | [7] | [16] | [8] | [9] | [10] | [17] | [11] | [18] | [12] | [13] | [14]

CC(C)Nc1ccccc1
inactive: [1] | [2] | [3] | [4] | [5] | [6] | [7] | [16] | [8] | [10] | [17] | [11] | [18] | [12] | [13] | [14] | [15]

COC(=O)CCCCC(=O)O
inactive: [1] | [2] | [3] | [4] | [5] | [6] | [7] | [16] | [8] | [10] | [17] | [11] | [18]

CNCCS(=O)(=O)O
inactive: [1] | [2] | [3] | [4] | [5] | [6] | [7] | [16] | [8] | [9] | [10] | [17] | [11] | [18] | [13] | [14]

CCCCCCCCCCCCCBr
inactive: [1] | [2] | [3] | [4] | [5] | [6] | [7] | [16] | [8] | [9] | [10] | [17] | [11] | [18] | [19] | [12] | [20] | [13]

Nc1nnnn1-c1ccccc1
inactive: [1] | [2] | [3] | [4] | [5] | [6] | [7] | [8] | [9] | [10] | [17] | [11] | [18] | [19] | [12] | [20] | [13] | [14] | [15]

CC(C)=CCC/C(C)=C/COC=O
inactive: [1] | [2] | [3] | [4] | [5] | [6] | [7] | [16] | [8] | [9] | [10] | [17] | [11] | [18] | [12] | [13] | [15]

O=C(O)[C@H](O)c1ccccc1
inactive: [1] | [2] | [3] | [4] | [5] | [6] | [7] | [8] | [9] | [10] | [17] | [18] | [19] | [12] | [20] | [14] | [15]
